Measurements from the supplement of paper PMC4466140.

Experiments:
Assay in all cases: SPOT peptide array binding signal intensity (averaged, normalized) (arbitrary units (background-subtracted, floor 0; scale differs between SH3 domains)); higher = stronger binding of the SH3 domain to the peptide
AgAbp1 = molecular target: AgAbp1
How it was run: (§1)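 The binding signal is the normalized, background-subtracted spot intensity averaged over replicates; its arbitrary units differ between domains. It was obtained by incubating 10 μg/ml GST-fused SH3 domains from four yeast species overnight at 4°C in TBS-based blocking buffer on cellulose membranes with synthetic 15-mer peptides, cysteines replaced by serines, then detecting with anti-GST antibody, HRP anti-mouse secondary and luminol.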

AgBbc1 = molecular target: AgBbc1
How it was run: as §1

AgBem1-D1 = molecular target: AgBem1-D1
How it was run: as §1

AgBzz1-D1 = molecular target: AgBzz1-D1
How it was run: as §1

AgBzz1-D2 = molecular target: AgBzz1-D2
How it was run: as §1

AgCyk3 = molecular target: AgCyk3
How it was run: as §1

AgFus1 = molecular target: AgFus1
How it was run: as §1

AgHof1 = molecular target: AgHof1
How it was run: as §1

AgHse1 = molecular target: AgHse1
How it was run: as §1

AgLsb1 = molecular target: AgLsb1
How it was run: as §1

AgLsb4 = molecular target: AgLsb4
How it was run: as §1

AgMyo5 = molecular target: AgMyo5
How it was run: as §1

AgNbp2 = molecular target: AgNbp2
How it was run: as §1

AgRvs167 = molecular target: AgRvs167
How it was run: as §1

AgSho1 = molecular target: AgSho1
How it was run: as §1

AgSla1-D1-D2 = molecular target: AgSla1-D1-D2
How it was run: as §1

AgSla1-D3 = molecular target: AgSla1-D3
How it was run: as §1

CaAbp1-D1 = molecular target: CaAbp1-D1
How it was run: as §1

CaAbp1-D2 = molecular target: CaAbp1-D2
How it was run: as §1

CaBbc1 = molecular target: CaBbc1
How it was run: as §1

CaBem1-D1 = molecular target: CaBem1-D1
How it was run: as §1

CaBzz1-D1 = molecular target: CaBzz1-D1
How it was run: as §1

CaBzz1-D2 = molecular target: CaBzz1-D2
How it was run: as §1

CaCyk3 = molecular target: CaCyk3
How it was run: as §1

CaFus1 = molecular target: CaFus1
How it was run: as §1

CaHof1 = molecular target: CaHof1
How it was run: as §1

CaHse1 = molecular target: CaHse1
How it was run: as §1

CaLsb1 = molecular target: CaLsb1
How it was run: as §1

CaLsb4 = molecular target: CaLsb4
How it was run: as §1

CaMyo5 = molecular target: CaMyo5
How it was run: as §1

CaNbp2 = molecular target: CaNbp2
How it was run: as §1

CaRvs167 = molecular target: CaRvs167
How it was run: as §1

CaRvs167-3 = molecular target: CaRvs167-3
How it was run: as §1

CaSho1 = molecular target: CaSho1
How it was run: as §1

CaSla1-D1-D2 = molecular target: CaSla1-D1-D2
How it was run: as §1

CaSla1-D3 = molecular target: CaSla1-D3
How it was run: as §1

ScAbp1 = molecular target: ScAbp1
How it was run: as §1

ScBbc1 = molecular target: ScBbc1
How it was run: as §1

ScBem1-D1 = molecular target: ScBem1-D1
How it was run: as §1

ScBzz1-D1 = molecular target: ScBzz1-D1
How it was run: as §1

ScBzz1-D2 = molecular target: ScBzz1-D2
How it was run: as §1

ScCyk3 = molecular target: ScCyk3
How it was run: as §1

ScFus1 = molecular target: ScFus1
How it was run: as §1

ScHof1 = molecular target: ScHof1
How it was run: as §1

ScHse1 = molecular target: ScHse1
How it was run: as §1

ScLsb1 = molecular target: ScLsb1
How it was run: as §1

ScLsb2 = molecular target: ScLsb2
How it was run: as §1

ScLsb3 = molecular target: ScLsb3
How it was run: as §1

ScLsb4 = molecular target: ScLsb4
How it was run: as §1

ScMyo3 = molecular target: ScMyo3
How it was run: as §1

ScMyo5 = molecular target: ScMyo5
How it was run: as §1

ScNbp2 = molecular target: ScNbp2
How it was run: as §1

ScPex13 = molecular target: ScPex13
How it was run: as §1

ScRvs167 = molecular target: ScRvs167
How it was run: as §1

ScSho1 = molecular target: ScSho1
How it was run: as §1

ScSla1-D1-D2 = molecular target: ScSla1-D1-D2
How it was run: as §1

ScSla1-D3 = molecular target: ScSla1-D3
How it was run: as §1

SpAbp1-D1 = molecular target: SpAbp1-D1
How it was run: as §1

SpBbc1 = molecular target: SpBbc1
How it was run: as §1

SpBzz1-D1 = molecular target: SpBzz1-D1
How it was run: as §1

SpBzz1-D2 = molecular target: SpBzz1-D2
How it was run: as §1

SpCyk3 = molecular target: SpCyk3
How it was run: as §1

SpHof1 = molecular target: SpHof1
How it was run: as §1

SpHof1-2 = molecular target: SpHof1-2
How it was run: as §1

SpHof1-3 = molecular target: SpHof1-3
How it was run: as §1

SpHse1 = molecular target: SpHse1
How it was run: as §1

SpLsb1 = molecular target: SpLsb1
How it was run: as §1

SpLsb4 = molecular target: SpLsb4
How it was run: as §1

SpMyo1 = molecular target: SpMyo1
How it was run: as §1

SpNbp2 = molecular target: SpNbp2
How it was run: as §1

SpPex13 = molecular target: SpPex13
How it was run: as §1

SpRvs167 = molecular target: SpRvs167
How it was run: as §1

SpSla1-D1-D2 = molecular target: SpSla1-D1-D2
How it was run: as §1

SpSla1-D3 = molecular target: SpSla1-D3
How it was run: as §1

Measured: SPOT peptide array binding signal intensity

ATNVPVAPPPPPASL
1: AgBzz1-D1 | CaHof1 | ScAbp1 | ScCyk3
4.5: AgSla1-D1-D2
2.25: ScBbc1 | ScSla1-D3
27: AgHse1
339: SpMyo1
6.5: CaRvs167-3
23: CaBzz1-D1
4: CaCyk3
8.75: SpHse1
3: AgHof1
2: AgCyk3 | ScBzz1-D2 | ScLsb4
≤ 0: AgAbp1 | AgBem1-D1 | AgBzz1-D2 | AgFus1 | AgLsb1 | AgLsb4 | AgNbp2 | AgRvs167 | AgSho1 | AgSla1-D3 | CaAbp1-D1 | CaAbp1-D2 | CaBbc1 | CaBem1-D1 | CaFus1 | CaLsb1 | CaLsb4 | CaRvs167 | CaSho1 | CaSla1-D1-D2 | CaSla1-D3 | ScBem1-D1 | ScBzz1-D1 | ScFus1 | ScHof1 | ScHse1 | ScLsb2 | ScLsb3 | ScNbp2 | ScPex13 | ScRvs167 | ScSho1 | ScSla1-D1-D2 | SpAbp1-D1 | SpBbc1 | SpBzz1-D2 | SpCyk3 | SpHof1 | SpHof1-2 | SpHof1-3 | SpLsb1 | SpLsb4 | SpPex13 | SpRvs167 | SpSla1-D1-D2 | SpSla1-D3
0.25: CaBzz1-D2 | ScLsb1
125: SpBzz1-D1
0.5: CaHse1
468: AgMyo5
2.75: AgBbc1
1430: ScMyo3
13.8: CaMyo5
161: ScMyo5
18: CaNbp2
27.5: SpNbp2

DGNEEKPLLPTRPNK
3290: SpLsb4
0.875: SpHof1-2
1.88: SpHof1-3
0.25: SpHof1
1100: SpLsb1
≤ 0: SpBzz1-D2 | SpCyk3 | SpHse1 | SpMyo1 | SpNbp2 | SpPex13 | SpSla1-D1-D2 | SpSla1-D3
467: SpRvs167
